Assay results published in the supplement of paper PMC4371806.
Whole data set: some 2,300 compounds, median “plate-normalized OD600 growth (mean of duplicates)” near 0.29, cut for the lowest 2% near 0.22. What follows is part of a selection rich in the lowest values, with near analogues and random picks from the rest.

Tested on: Escherichia coli BW25113
Experiment: plate-normalized OD600 growth (mean of duplicates) (OD600 (normalized)); higher = more growth (less inhibition)
Conditions: 10 µM
Method: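 E. coli BW25113 in LB (100 µl, 96-well, no shaking) was exposed to 10 µM of each compound from a ~30,000-member library and grown at 37°C for 24 h or 15°C for 48 h, in duplicate. Growth was read as OD600 and the duplicate ODs were normalized across screening plates to correct plate-to-plate variation. Hits were >3σ below the mean OD600 at 15°C and <2σ below the mean at 37°C.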

| SMILES | plate-normalized OD600 growth (temperature: 15°C, 48 h) | plate-normalized OD600 growth (temperature: 37°C, 24 h) |
| --- | --- | --- |
| Cc1cc(=O)n2c(-c3ccc(Cl)cc3)csc2n1 | 0.239 | 0.607 |
| COC(=O)CN1C(=O)C2(C(C#N)=C(N)Oc3n[nH]c(C)c32)c2ccccc21 (centres undefined) | 0.207 | 0.65 |
| Cc1cc(/C=N/NC(=O)c2cc3ccccc3o2)c(C)n1-c1ccc(C23CC4CC(CC(C4)C2)C3)cc1 | 0.244 | 0.607 |
| O=C(Nc1ccc(S(=O)(=O)Nc2cccc(Cl)c2Cl)cc1)C1COc2ccccc2O1 (centres undefined) | 0.262 | 0.62 |
| Nc1[nH]c(=O)c(CO)c(N)c1S(=O)(=O)c1ccccc1 | 0.211 | 0.632 |
| COc1ccc(C(=O)NCC(=O)N/N=C(\C)c2cccc(N)c2)cc1OC | 0.249 | 0.633 |
| O=C1CC(NCc2ccco2)C(=O)N1c1ccc(OC(F)(F)Cl)cc1 (centres undefined) | 0.268 | 0.642 |
| COc1cc(Cl)c(Cl)cc1Cl | 0.251 | 0.604 |
| O=c1[nH]c2cccnc2[nH]c1=O | 0.233 | 0.617 |
| NS(=O)(=O)c1ccc(-n2ncc3ccccc3c2=O)cc1 | 0.214 | 0.646 |
| COc1ccc(C(=O)[C@@H]2[C@@H](c3cccs3)C(C#N)(C#N)[C@H]3C=Cc4ccccc4N23)cc1 | 0.251 | 0.63 |
| CC(C)(C)NC(=O)c1cc(NC(=O)C(F)(F)F)cc(NC(=O)C(F)(F)F)c1 | 0.234 | 0.605 |
| CC1(C)OC(=O)N(CCCCCCN2C(=O)OC(C)(C)C2(C)O)C1(C)O (centres undefined) | 0.197 | 0.652 |
| CCCCOc1cc(C(=O)O)ccc1OC | 0.261 | 0.64 |
| O=C(NCc1csc(-c2cccs2)n1)C1=Cc2ccccc2OC1 | 0.243 | 0.593 |
| Cc1ccc(N2CC(=O)N(/N=C/c3ccc(F)cc3)C2=S)cc1 | 0.232 | 0.63 |
| c1ccc2c(c1)OCCCOc1ccccc1OCCCO2 | 0.251 | 0.607 |
| CC1COCCN1c1cc(N2CCCCC2C(F)(F)F)[nH]c(=O)c1 (centres undefined) | 0.265 | 0.635 |
| CCCCCCCCNC(=O)C(=O)Nc1cccc(F)c1 | 0.244 | 0.564 |
| CC1CCN(CCC(=O)Nc2ccc(Cl)cc2)CC1 | 0.261 | 0.643 |
| Cc1cc(NC(=NS(=O)(=O)c2ccc(Br)cc2)c2ccccc2)cc(C)c1O | 0.251 | 0.652 |
| CCCc1ccc(OCC(=O)NNC(=S)Nc2ccccc2)cc1 | 0.244 | 0.618 |
| NC1=Nc2nc(Nc3ccccc3)sc2/C(=C/c2ccc(O)cc2)N1 | 0.248 | 0.628 |
| O=C(Oc1ccc(N(C(=O)c2ccccc2)S(=O)(=O)c2cccs2)cc1)c1ccccc1 | 0.225 | 0.622 |
| CC12CCC(C1)C(C)(C)C2NC(=O)c1cccs1 (centres undefined) | 0.26 | 0.639 |

| SMILES | plate-normalized OD600 growth (temperature: 15°C, 48 h) | plate-normalized OD600 growth (temperature: 37°C, 24 h) |
| --- | --- | --- |
| O=C(CNC(=O)C(c1ccccc1)c1ccccc1)N/N=C/c1cc(Br)ccc1O | 0.237 | 0.617 |
| N#CC1=C2N=C(N)c3c(sc4c3CCCC4)N2C2=C(C(=O)CCC2)C1c1cccnc1 (centres undefined) | 0.246 | 0.624 |
| CS/C(N)=N\N=C/c1c(F)cccc1Cl | 0.258 | 0.652 |
| O=C(CC1(O)C(=O)C=C(c2ccccc2)N1N=C(c1ccccc1)c1ccccc1)c1ccccc1 (centres undefined) | 0.242 | 0.588 |
| N#CCC(=O)N(Cc1ccccc1F)C(=O)NC1CCCCC1 | 0.263 | 0.647 |
| COc1ccc(C(=O)N2CCN(c3c(C)cccc3C)CC2)cc1OC | 0.257 | 0.622 |
| O=C(Nc1ccccc1C(=O)NC1CCCCNC1=O)c1cccs1 (centres undefined) | 0.253 | 0.638 |
| O=C1/C(=C\c2ccccc2)N=C(c2ccccc2)N1CNc1nccs1 | 0.254 | 0.585 |
| Cc1cccc(C2(c3cccc(C)c3)CC2C(=O)Nc2ccc(C#N)cc2)c1 (centres undefined) | 0.232 | 0.597 |
| Cc1ccc(NC(=O)CCN2CCN(c3ccccc3)CC2)cc1 | 0.26 | 0.612 |
| Nc1nc(=Nc2ccccc2)n2c(n1)sc1ccccc12 | 0.243 | 0.61 |
| CC(C)c1ncc(C(O)c2cccc3ccccc23)n1C (centres undefined) | 0.249 | 0.63 |
| CCC(=O)Nc1nc2ccc(C)cc2s1 | 0.246 | 0.603 |
| CCOC(=O)C(=CNNS(=O)(=O)c1cc(C(F)(F)F)cc(C(F)(F)F)c1)C(=O)OCC | 0.246 | 0.602 |
| O=C1c2cccc3c(SCCO)ccc(c23)C(=O)N1CCc1ccccn1 | 0.265 | 0.634 |
| Cc1ccc(N=Cc2ccc(Sc3nc4ccccc4s3)o2)cc1 | 0.245 | 0.625 |
| CSCCC(NC(=O)c1ccccc1)C(=O)OCC(=O)Nc1ccccc1C#N (centres undefined) | 0.236 | 0.619 |
| COC(=O)CSc1nc(N)cc(=O)[nH]1 | 0.247 | 0.605 |
| Cc1nn(CC(=O)NNC(=O)COc2ccc(Cl)cc2Cl)c(C)c1Br | 0.235 | 0.607 |
| COc1ccc(/C(C)=N\NC2=NCCCN2)cc1 | 0.214 | 0.597 |
| O=C(N/N=C/c1ccc(OC(=O)c2cccc(F)c2)cc1)C1=NNC(c2ccccc2)(c2ccccc2)C1 | 0.267 | 0.624 |
| COc1cc(NC(=O)CCN2CCC(C)CC2)cc(OC)c1 | 0.217 | 0.647 |
| NC(=O)C1CCN(CCC(=O)Nc2ccccc2)CC1 | 0.208 | 0.651 |
| CCOc1ccc(NC(=O)CSc2nc(C)cc(COC)c2C#N)cc1 | 0.21 | 0.638 |
| Cc1nc(-c2ccccn2)nc(NCCNc2cccc(C(F)(F)F)n2)c1Cl | 0.257 | 0.626 |

| SMILES | plate-normalized OD600 growth (temperature: 15°C, 48 h) | plate-normalized OD600 growth (temperature: 37°C, 24 h) |
| --- | --- | --- |
| CCc1ccc(NC(=O)CSc2nnc3n(N)cnn23)cc1 | 0.238 | 0.609 |
| CCOC(=O)COc1nc(-c2ccccc2)cc(-c2ccccc2)c1C#N | 0.251 | 0.629 |
| CC(=O)C1=C(Nc2ccc(C)cc2)CC(C)(O)C(C(C)=O)C1c1ccc(F)cc1 (centres undefined) | 0.208 | 0.598 |
| CC1=C(C#N)C(c2c(C)[nH]n(-c3ccccc3)c2=O)(C(F)(F)F)C(=O)N1 (centres undefined) | 0.26 | 0.62 |
| Cc1cc(N2CCCC2)ccc1/C=N/n1cnnc1 | 0.259 | 0.687 |
| COc1ccc(CNCC2COc3ccccc3O2)cc1OC (centres undefined) | 0.26 | 0.638 |
| Cc1ccc(S(=O)(=O)N=C(Nc2ccc(O)c(Cl)c2)c2ccccc2)cc1 | 0.232 | 0.618 |
| O=C(NCCSCc1ccco1)c1ccc(Cl)cc1 | 0.25 | 0.605 |
| C=CCn1c(CSc2ccccc2[N+](=O)[O-])n[nH]c1=S | 0.26 | 0.606 |
| O=C(COc1ccccc1[N+](=O)[O-])Nc1ccccn1 | 0.24 | 0.619 |
| Cc1ccccc1COC(=O)c1ccc(-c2nnn(Cc3ccccc3C)n2)cc1 | 0.244 | 0.611 |
| CCN(CC)c1ccc(C2C(C(=O)OC3CCCCC3)=C(C)NC3=C2C(=O)CC(c2ccc(Cl)cc2)C3)cc1 (centres undefined) | 0.238 | 0.614 |
| COc1ccc(C2SCC(=O)N2CCN2CCCCC2)cc1 (centres undefined) | 0.238 | 0.618 |
| COc1ccccc1N=C(N)SCc1ccccc1 | 0.236 | 0.606 |
| C=CCn1c(C(O)c2ccccc2)n[nH]c1=S (centres undefined) | 0.247 | 0.613 |
| O=C1/C(=C\c2ccc(Cl)cc2Cl)N=C(c2ccccc2)N1C1CC1 | 0.241 | 0.577 |
| CC1(O)N(CCN)C(=O)OC12CCCCC2 (centres undefined) | 0.269 | 0.626 |
| O=C(Nc1nc(-c2ccccc2)cs1)C1CC(O)CN1C(=O)Oc1ccccc1 (centres undefined) | 0.263 | 0.648 |
| COc1ccc(/C=N/NC(=O)COc2ccc(Cl)cc2)cc1I | 0.257 | 0.62 |
| Cc1cc(=O)oc2n[nH]c(-c3ccccc3)c12 | 0.258 | 0.64 |
| CCOC(=O)C(=CNNC(=O)c1ccccc1-n1cccc1)C(=O)OCC | 0.213 | 0.618 |
| COc1ccc(Nc2nc(N/N=C/c3ccc(-c4cccc(C(=O)O)c4)o3)nc(Nc3ccccc3)n2)cc1 | 0.226 | 0.634 |
| CCOC(=O)c1cnn(-c2ccc(NS(=O)(=O)c3ccc(Cl)cc3)cc2)c1C(F)(F)F | 0.233 | 0.609 |
| N#C/C(=C\c1ccc(OC(=O)c2cccc([N+](=O)[O-])c2)cc1)C(=O)c1ccccc1 | 0.211 | 0.634 |
| NNC(=O)c1cnn(-c2ccc(Cl)cc2)c1C(F)(F)F | 0.253 | 0.627 |

| SMILES | plate-normalized OD600 growth (temperature: 15°C, 48 h) | plate-normalized OD600 growth (temperature: 37°C, 24 h) |
| --- | --- | --- |
| O=C(NCCSC1CCCCC1)c1ccco1 | 0.221 | 0.633 |
| Cc1ccc(N(C)C(=S)Nc2ccc3nc[nH]c(=O)c3c2)cc1C | 0.237 | 0.625 |
| CC(=O)Nc1ccc(NC(=O)CSc2nnc(NS(C)(=O)=O)s2)cc1 | 0.252 | 0.63 |
| CCC/C=N/NC(=O)c1ccc(N2CCCC2=O)cc1 | 0.26 | 0.647 |
| O=C(Nc1ccc(F)c(Cl)c1)c1ccc(N2C(=O)/C(=C/c3ccccc3)N=C2c2ccccc2)cc1 | 0.238 | 0.653 |
| O=C1CCc2cccc3cccc1c23 | 0.235 | 0.604 |
| c1ccc(OCCOc2ccccn2)nc1 | 0.25 | 0.612 |
| CCc1nc(N)c(C#N)c(-c2ccccc2)c1C | 0.239 | 0.61 |
| CCc1c(C)nc2cc(-c3ccc(Cl)cc3)[nH]n2c1=O | 0.214 | 0.632 |
| N#C/C(=C\c1ccccc1Cl)c1nc2ccccc2[nH]1 | 0.26 | 0.624 |
| C/C(=C\C(=O)Nc1ccc(F)cc1)Nc1ccc(F)cc1 | 0.253 | 0.613 |
| O=[N+]([O-])c1ccc(-c2ncn[nH]2)cc1 | 0.209 | 0.607 |
| Cc1ccc(NC(=O)Nc2ccc(C)c(NC(=O)Nc3ccc(C)cc3)c2)cc1 | 0.242 | 0.578 |
| O=C(CC(=O)Nc1cccc(Cl)c1)N/N=C\c1ccccc1 | 0.246 | 0.616 |
| O=C1C=C(Cl)CC(c2ccc(C(F)(F)F)cc2)C1 (centres undefined) | 0.243 | 0.607 |
| COc1ccccc1Oc1ccc(C(F)(F)F)cc1NC(=O)NC(=O)c1ccccc1F | 0.265 | 0.619 |
| CCOC(=O)C(=CNNc1ccnc2cc(Cl)ccc12)C(=O)OCC | 0.26 | 0.616 |
| O=[N+]([O-])c1cnc(Sc2n[nH]c(-c3cccs3)n2)s1 | 0.225 | 0.607 |
| CCN(CC)c1ccc(NC(=O)c2c(F)cccc2F)c(N(CC)CC)n1 | 0.235 | 0.602 |
| C/C(=N/O)c1ccc2c(c1)C(C)(C)CCC2(C)C | 0.256 | 0.629 |
| COc1cc(C(=S)N2CCCCC2)ccc1OC(=O)c1ccccc1 | 0.00796 | 0.606 |
| O=c1nc(-c2ccccc2)nc(-c2ccccc2)[nH]1 | 0.26 | 0.617 |
